The text below walks through data of PubChem BioAssay (Tox21).

“And” between values parts separate entries of the source, which are not always exact repeats. Identical values can stand only once. A number with no mark means an inactive call. Inconclusive results are not listed. The source made the active and inactive calls. Unless noted, calls follow the shape of the dose curve; as a rule, active = well fitted curve in the direction sought with a large enough effect in the repeat runs; inconclusive = weak or mixed curves; inactive = no such curve, though single readings can be large; an effect the other way counts as inactive or inconclusive.

A short description of assay [1]: qHTS assay for small molecules that induce genotoxicity in human embryonic kidney cells expressing luciferase-tagged ATAD5 - cell viability (AID 651634; calls by dose curve; also: nearly all actives have a fitted effect of over 25% in size; also: potency is read from the fitted curve at half-maximal effect). The essentials:
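Cytotoxicity counterscreen in HEK293T cells bearing an ATAD5-luciferase reporter: live-cell protease activity measured by CellTiter-Fluor fluorescence after 15.5 hr compound exposure.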
For orientation: Quantitative high-throughput screening tests each substance at several concentrations.

A short description of assay [2]: qHTS assay for small molecule disruptors of the mitochondrial membrane potential - cell viability (AID 720634; calls by dose curve; also: nearly all actives have a fitted effect of over 20% in size; also: potency is read from the fitted curve at half-maximal effect;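 as to activity change, negative = cytotoxicity: human HepG2 liver cancer cells; series mostly up to about 83 µM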). In short, it runs like this: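 After overnight attachment at 37 C, HepG2 cells received compound or DMSO vehicle for 1 hr. Viability is then taken from ATP-driven luminescence following a 30 min room-temperature CellTiter-Glo step.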
Assay [3] is described as follows: qHTS assay to test for compound auto fluorescence at 590 nm (red) in HepG2 cells (AID 720674). In short, it runs like this:
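1 hr compound incubation on HepG2 cells, 37 C, 5% CO2; plate read ex 540 nm / em 590 nm; intensities reported as Rose Bengal sodium equivalents.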

Assay [4] in a line: qHTS assay to test for compound auto fluorescence at 535 nm (green) in HepG2 cells (AID 720675).
The nature of assay [5]: qHTS assay to test for compound auto fluorescence at 460 nm (blue) in HEK293 cells (AID 720678). Also: potency is read from the fitted curve at half-maximal effect. In short, it runs like this:
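Cells were seeded and left to adhere for 4-5 hr at 37C. Compounds were then pin-transferred. After an overnight incubation at 37C under 5% CO2, intrinsic fluorescence at 405/460 nm was measured and referenced to triamterene.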

The nature of assay [6]: qHTS assay to test for compound auto fluorescence at 590 nm (red) in HEK293 cells (AID 720679). In short, it runs like this:
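Each well held 2,000 HEK293 cells in medium containing 10% dialyzed FBS. Following 4-5 hr attachment at 37C, 23 nL test compound or DMSO was added; plates sat overnight, and red fluorescence (540/590nm) was recorded.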

Assay [7] can be described thus: qHTS assay for small molecule agonists of the p53 signaling pathway - cell viability (AID 651633; calls by dose curve;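 also: p53RE-bla HCT reporter cells with a stable beta-lactamase p53 reporter; series mostly up to about 83 µM; nearly all actives have a fitted effect of over 30% in size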). The essentials: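 Viability counter-read: CellTiter-Glo luminescence (30 min, room temperature) in the same p53RE-bla plates. These plates had been exposed to compounds for 16 h at 37 C.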
Assay [8] can be described thus: qHTS assay for small molecule disruptors of the mitochondrial membrane potential (AID 720635). Also: potency is read from the fitted curve at half-maximal effect. In short, it runs like this:
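Mitochondrial membrane potential tracked with Mito-MPS dye, red aggregates (ex 540/em 590 nm) against green monomers (ex 490/em 535 nm). Compound treatment 1 hr at 37C, dye 30 min in HepG2.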
% is scaled to controls: 0 for no effect and ±100 for the full control effect; tags tell the direction and shape of the fitted curve or compound fluorescence and quenching.

Regarding `O.O.O.O=C([O-])[C@H]([O-])[C@@H]([O-])C(=O)[O-].O=C([O-])[C@H]([O-])[C@@H]([O-])C(=O)[O-].[K+].[K+].[Sb+3].[Sb+3]`, the Potency result in assay [1], in assay [2], in assay [4] and in assay [5] was “inactive” each time. The call in assay [3] and in assay [6] was inactive.
For `COP(=S)(OC)Oc1ccc([N+](=O)[O-])c(C)c1`, the Potency entry in assay [7], in assay [1], in assay [4] and in assay [5] was “inactive” in each case. For the same compound, the Potency in assay [8] is 68.6 µM (active). For the same compound, the compound was called inactive in assay [3] and in assay [6].
Turning to `CCO/N=C(\CC)C1=C(O)CC(c2c(C)cc(C)cc2C)CC1=O` (stereo unspecified), the Potency entry in assay [1], in assay [2], in assay [4] and in assay [5] was “inactive” throughout. Further, the Potency in assay [8] is 12.2 µM (active). Also, the result in assay [3] was inactive.
On to `CC(=O)[O-].CC(=O)[O-].CC(=O)[O-].[Sb+3]`, for which the activity change, negative = cytotoxicity in assay [7] is 11.3% [at 8.08 µM]. The activity, negative = cytotoxicity in assay [1] is 20.6% [at 8.08 µM]. Moreover, the fluorescence, relative to Rose Bengal in assay [3] is -0.0388% [at 3.72 µM]. For the same compound, the fluorescence, % of fluorescein control in assay [4] is -0.114% [at 3.72 µM]. Also, in assay [6], the fluorescence, % of fluorescent control is 0.24% [at 3.72 µM].
For the compound `Cc1ccccc1OP(=O)(Oc1ccccc1C)Oc1ccccc1C`, the Potency result in assay [1] and in assay [4] was “inactive” each time. Besides, the Potency is 9.73 µM (active) in assay [2] and 17.3 µM (active) in assay [8]. The compound was called inactive in assay [3].
As for `Clc1cc(Cl)c(-c2cc(Cl)c(Cl)cc2Cl)cc1Cl`, the Potency result in assay [1], in assay [2], in assay [4] and in assay [5] was “inactive” in each case. Also, the result in assay [3] and in assay [6] was inactive.
As for `[Cl-].[Cl-].[Sn+2]`, the Potency result in assay [1], in assay [4] and in assay [5] was “inactive” each time. Further, the compound was classed as inactive in assay [3] and in assay [6].
`CCNc1nc(NC(C)C(C)C)nc(SC)n1` (stereo unspecified): the Potency entry in assay [1], in assay [2], in assay [4] and in assay [5] was “inactive” throughout. Also, the Potency in assay [8] is 7.7 µM (active). Also, the result in assay [3] and in assay [6] was inactive.
Regarding `N#Cc1c2ccccc2cc2ccccc12`, the Potency entry in assay [1] and in assay [4] was “inactive” in each case. Further, the Potency was 1.72 µM (active) in assay [8] and 1.26 µM [fluorescent] (active) in assay [5]. The compound was classed as inactive in assay [3] and in assay [6].
Take `CCCCn1cc[n+](C)c1.[Cl][Fe-]([Cl])([Cl])[Cl]`: the Potency result in assay [1], in assay [2], in assay [8], in assay [4] and in assay [5] was “inactive” in each case. In addition, the call in assay [3] and in assay [6] was inactive.
For the compound `C=C(C)C(=O)[O][Sn]([CH2]CCC)([CH2]CCC)[CH2]CCC`, the Potency is 611 nM (active) in assay [1], 3.86 µM (active) in assay [2] and 0.0611 µM (active) in assay [8]. For the same compound, the compound was called inactive in assay [3] and in assay [6]. Besides, the Potency entry in assay [4] and in assay [5] was “inactive” throughout.
Regarding `Oc1cc(Cl)cc(Cl)c1`, the Potency result in assay [1], in assay [4] and in assay [5] was “inactive” in each case. For the same compound, the Potency in assay [8] was 9.79 µM (active). The outcome in assay [3] was inactive.
Take `CC1CCCC1`: the Potency result in assay [7] and in assay [2] was “inactive” throughout.
Turning to `CC(=O)[O-].CC(=O)[O-].O.O.O.[Pb+2]`, the Potency entry in assay [7] and in assay [4] was “inactive” throughout. The outcome in assay [3] was inactive.
On to `CC(=O)[O-].CC(=O)[O-].O.O.[Zn+2]`, for which the Potency result in assay [7], in assay [1], in assay [4] and in assay [5] was “inactive” each time. Further, the outcome in assay [3] and in assay [6] was inactive.
Consider `CC(=O)O.CC(=O)O.CC(=O)O.CC(=O)O.CC(=O)O.CC(=O)O.CC(=O)O.O.O.[Cr].[Cr].[Cr]`, for which the Potency entry in assay [7], in assay [1], in assay [4] and in assay [5] was “inactive” each time. The outcome in assay [3] was inactive.
Consider `CCC(C)Nc1c([N+](=O)[O-])cc(C(C)(C)C)cc1[N+](=O)[O-]` (stereo unspecified), for which the Potency result in assay [7], in assay [1], in assay [4] and in assay [5] was “inactive” each time. For the same compound, the compound was classed as inactive in assay [3] and in assay [6].
On to `O=C(NC(=O)c1c(F)cccc1F)Nc1ccc(Oc2ccc(C(F)(F)F)cc2Cl)cc1F`, for which the Potency entry in assay [7], in assay [1], in assay [4] and in assay [5] was “inactive” in each case. Further, the call in assay [3] was inactive.
As for `CCC(C)c1cccc(C(C)CC)c1O` (stereo unspecified), the Potency result in assay [1], in assay [2], in assay [4] and in assay [5] was “inactive” each time. Moreover, the Potency in assay [8] is 13.7 µM (active). Besides, the compound was classed as inactive in assay [3] and in assay [6].
Consider `CSSC`, for which the Potency result in assay [7] and in assay [4] was “inactive” each time. The outcome in assay [3] and in assay [6] was inactive.
Turning to `O.O.O.O.O.O.O.O=S(=O)([O-])[O-].[Co+2]`, the Potency entry in assay [2] and in assay [4] was “inactive” throughout. Further, the result in assay [3] was inactive.
Consider `CC(=O)[O-].CC(=O)[O-].[Co+2]`, for which the Potency entry in assay [7], in assay [1], in assay [4] and in assay [5] was “inactive” each time. Besides, the outcome in assay [3] and in assay [6] was inactive.
As for `O=C(Nc1ccc(F)cc1F)c1cccnc1Oc1cccc(C(F)(F)F)c1`, the Potency result in assay [1], in assay [2], in assay [4] and in assay [5] was “inactive” throughout. The Potency in assay [8] is 23.8 µM (active). For the same compound, the compound was called inactive in assay [3] and in assay [6].
Consider `O=[N+]([O-])[O-].[Tl+]`, for which the Potency result in assay [1], in assay [4] and in assay [5] was “inactive” each time. Moreover, the outcome in assay [3] and in assay [6] was inactive.
Take `CC(C)C(Nc1ccc(C(F)(F)F)cc1Cl)C(=O)OC(C#N)c1cccc(Oc2ccccc2)c1` (stereo unspecified): the Potency entry in assay [1], in assay [2], in assay [4] and in assay [5] was “inactive” in each case. Further, the Potency in assay [8] was 49 µM (active). Moreover, the outcome in assay [3] and in assay [6] was inactive.
Consider `CCCCC(CC)COC(=O)c1ccccc1C(=O)OCC(CC)CCCC` (stereo unspecified), for which the Potency entry in assay [7], in assay [1], in assay [2] and in assay [4] was “inactive” throughout. Also, the result in assay [3] and in assay [6] was inactive.
In the case of `Cc1ccc2cc3c(ccc4ccccc43)c3c2c1CC3`, the Potency entry in assay [1], in assay [4] and in assay [5] was “inactive” throughout. In addition, the Potency in assay [8] is 12.2 µM (active). Further, the outcome in assay [3] and in assay [6] was inactive.
Turning to `[Cl-].[Cl-].[Cl-].[Yb+3]`, the Potency entry in assay [1] and in assay [4] was “inactive” each time. Further, the outcome in assay [3] was inactive.
For the compound `CC(Cc1ccc(O)cc1)NCC(O)c1cc(O)cc(O)c1` (stereo unspecified), the Potency result in assay [1], in assay [2], in assay [8], in assay [4] and in assay [5] was “inactive” each time. For the same compound, the call in assay [3] and in assay [6] was inactive.
For the compound `CC(=O)[O-].CC(=O)[O-].CC(=O)[O-].[Cr+3]`, the Potency result in assay [7], in assay [1] and in assay [4] was “inactive” throughout. Further, in assay [3], the outcome was inactive.
Turning to `CCOP(=S)(OCC)SC(CCl)N1C(=O)c2ccccc2C1=O` (stereo unspecified), the Potency result in assay [7], in assay [1], in assay [4] and in assay [5] was “inactive” in each case. In addition, the compound was classed as inactive in assay [3] and in assay [6].
Turning to `FC(F)C(F)(F)OCC(Cn1cncn1)c1ccc(Cl)cc1Cl` (stereo unspecified), in assay [8], the Potency was 48.3 µM (active). The outcome in assay [3] and in assay [6] was inactive. In addition, the Potency entry in assay [4] and in assay [5] was “inactive” in each case.
In the case of `O.O.O.O.O.O.O=S(=O)([O-])[O-].[Ni+2]`, the Potency result in assay [1], in assay [2], in assay [4] and in assay [5] was “inactive” each time. Moreover, the compound was called inactive in assay [3] and in assay [6].
Take `CCCCn1cc[n+](C)c1` (tested in a mixture with another compound): the Potency result in assay [1], in assay [2], in assay [8] and in assay [4] was “inactive” in each case. Further, the call in assay [3] and in assay [6] was inactive.
For the compound `CC(C)N(C(=O)CCl)c1ccccc1`, the Potency in assay [1] was 27.3 µM (active) and 38.6 µM (active). Moreover, the Potency result in assay [2], in assay [8], in assay [4] and in assay [5] was “inactive” in each case. Also, the compound was classed as inactive in assay [3] and in assay [6].
As to `C#CCC1=C(C)C(OC(=O)C2C(C=C(C)C)C2(C)C)CC1=O` (stereo unspecified), the Potency entry in assay [1], in assay [4] and in assay [5] was “inactive” throughout. Further, the Potency in assay [8] is 60.7 µM (active). In addition, the result in assay [3] and in assay [6] was inactive.
Regarding `O=S(=O)(NS(=O)(=O)C(F)(F)F)C(F)(F)F`, the Potency result in assay [7], in assay [1], in assay [2] and in assay [4] was “inactive” each time. The result in assay [3] and in assay [6] was inactive.
